# Screening data from PubChem.
# Hits are enriched below; roughly 1.3% of the tested compounds scored in any of these assays.
# BRCA1 expr up – BRCA1 expression activation; Potency, µM (highest dose often 46.1 µM), usual class: activators; MCF7-BRCA1-FFLuc reporter, luminescence, 48 h; response scale: scaled: vehicle 0%, 10 µM genistein 100%; 380,000 tested, 1.1% active; note: nearly all actives have a fitted effect of over 80% in size
#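 Quantitative HTS in MCF7 cells stably reporting BRCA1 expression via firefly luciferase. Compound treatment lasts 48 h at 37 °C in phenol-red free MEM. Activation is expressed relative to genistein at 10 microM and DMSO.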
# PKM2 act – increases activity of human pyruvate kinase M2 | P14618 | purified PKM2, Kinase-Glo ATP luminescence, activation; response scale: 0% is enzyme alone, no compound | Potency, µM (doses to about 57.5 µM), actives largely listed as activators | 260,000 tested, 0.34% active | AID 1631; note: nearly all actives have a fitted effect of over 55% in size
#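 Purified hPK-M2 (>95% pure) converted ADP (0.1 mM final) to ATP with 0.5 mM PEP in 50 mM imidazole pH7.2, KCl, MgCl2, Tween 20, BSA; 1 h at room temperature. ATP detected by Kinase-Glo luminescence.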
# IL2 activator – IL-2 activation; IL-2 activation reporter assay, cell-based qHTS; stimulated with anti-CD3/CD4/CD28 beads; in transgenic mouse T cells; activation, % (series mostly up to about 46 µM); 360,000 tested, 0.065% active; AID 652025; in the data active = activation above about 50%; inconclusive = mostly about 30% to 49%
#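 Readout is EGFP and DsRed signal by fluorescent plate cytometry after 18 h at 37 degrees C. Transgenic mouse T cells (750/well) received compound for 60 min before bead stimulation (anti-CD3, anti-CD4, anti-CD28); memory T cells served as non-tolerant control.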
# Apoferritin bind – binds horse apoferritin like a general anesthetic; Potency, µM (series often up to 77.5 µM), actives largely listed as inhibitors; P02791; 350,000 tested, 0.074% active; apoferritin/1-aminoanthracene competitive binding, fluorescence; note: nearly all actives have a fitted effect of over 20% in size
# Target sequence (P02791 2-175 limits assumed): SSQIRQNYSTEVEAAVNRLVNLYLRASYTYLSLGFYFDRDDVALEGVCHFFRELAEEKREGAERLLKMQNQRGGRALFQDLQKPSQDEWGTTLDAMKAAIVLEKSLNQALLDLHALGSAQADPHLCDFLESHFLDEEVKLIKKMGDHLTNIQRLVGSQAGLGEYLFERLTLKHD
#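 10 uM apoferritin + 50% sat. 1-AMA, PBS; cpd 10 min RT; Ex380/Em535 endpoint; normalized to free probe vs complex; 4-param Hill fit; propofol titration as pos. ctrl.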
# Integrin act MD – activates integrin-mediated alleviation for muscular dystrophy; Potency, µM (top dose mostly 38.3 µM), actives largely listed as activators; alpha7betagal myoblasts, beta-gal FDG fluorescence, 48 h; 350,000 tested, 0.064% active; note: nearly all actives have a fitted effect of over 60% in size
#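 alpha7betagal+/- myoblasts (passage 13, 250/well) treated 48 h at 37C with compounds at 1:260 dilution of DMSO stock. Lysed, then beta-galactosidase activity read as FDG fluorescence (ex 480/em 540) after 30 min, with pre-read for autofluorescence.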
# Hits are given with their value; 0 = inactive; ? = inconclusive; - = not tested or not shown; [ ] = remark or other dose. Unless noted, calls come from the whole dose curve; as a rule, active = well fitted curve in the direction sought with a large enough effect; inconclusive = small, poorly fitted or top-dose-only effect, or another doubt; inactive = no such curve, though single readings can be large; an effect the other way counts as inactive or inconclusive.
SMILES,BRCA1 expr up,PKM2 act,IL2 activator,Apoferritin bind,Integrin act MD
c1ccc2[nH]c(-c3cscn3)nc2c1,11µM,0,0,0,-
CC(C)CN(CC(C)C)c1ccc(/C=C/c2ccnc3ccccc23)cc1,0,-,-,-,-
CN(C)c1ccc(C=Cc2ccnc3c(O)cccc23)cc1,0,-,148.1,-,0
COc1ccc(NC(=O)N2CCc3ccccc3C2)cc1,7.94µM,0,0,0,0
CC1=CC(O)=NS(=O)(=O)O1,0,-,-,-,-
CN(C)c1ccc(C=Nc2ccc(/C=C3\C=Cc4ccccc43)cc2)cc1,0,-,-,-,-
COc1ccc(-c2cc(C(F)(F)F)n3nc(C(=O)Nc4sc5c(c4C#N)CCC(C)C5)cc3n2)cc1OC (stereo not given),-,-,-,0,-
Nc1ccc2nc(-c3ccccc3)[nH]c2c1,0,0,0,0,0
COC(=O)c1ccc(COC(=O)c2ccc(N(C)C)cc2)cc1,5.01µM,0,0,0,0
O=c1[nH]c(CN2CCN(c3ccccc3)CC2)nc2scc(-c3ccccc3)c12,0,0,0,0,0
CC(=O)C1=C(C)NC(SCc2cccc([N+](=O)[O-])c2)=C(C#N)C1c1ccco1 (stereo not given),0,7.9µM,0,?,0
COCC(=O)n1nc(-c2ccccc2)nc1NCc1cccs1,10µM,0,0,0,0
C/C(=N\OC(=O)c1ccc(F)cc1)c1sc(-c2ccccc2)nc1C,2.8µM,0,0,0,0
N#Cc1ccc(NC(=O)COc2ccccc2C(=O)Nc2ccccc2)cc1,0,-,-,-,-
Cn1c(=O)oc2cc(S(=O)(=O)Nc3ccccc3O)ccc21,0,14.1µM,0,?,0
Cc1ccc(N2C(=O)c3ccccc3C2Nc2ccc(S(=O)(=O)N3CCCCC3)cc2)nc1 (stereo not given),0,0,0,0,0
CCOc1ccccc1NC(=O)NC(CC)c1c(-n2cccc2)sc2c1CCN(C)C2 (stereo not given),-,-,-,0,-
Cc1ccc(O)c(NC(=S)NC(=O)C(C)C)c1,?,0,0,0,0
COc1ccc(C2NC(=O)NC(C)=C2C(=O)Nc2cc(C)cc(C)c2)c(OC)c1 (stereo not given),0,-,-,0,-
Cc1ccc(C)c(CSc2nnc3[nH]c(=O)cc(-c4ccccc4)n23)c1,-,-,-,0,-
CC(C)C[C@H](NC(=O)CN(C)C(=O)[C@H](Cc1ccccc1)NC(=O)[C@H](Cc1ccccc1)NC(=O)[C@H](CCC(N)=O)NC(=O)[C@H](CCC(N)=O)NC(=O)[C@@H]1CCCN1C(=O)[C@H](CCCCN)NC(=O)[C@@H]1CCCN1C(=O)[C@@H](N)CCCN=C(N)N)C(=O)N[C@@H](CCS(C)(=O)=O)C(N)=O,-,-,-,0,-
CSc1cccc(NS(=O)(=O)c2ccc3c(c2)oc(=O)n3C)c1,0,7.94µM,0,0,0
CC(=O)NC1CCCC1C#N (stereo not given),0,-,-,-,-
CCOC(=O)c1cnc(SCCc2ccccc2)nc1N,?,0,0,0,0
C/C(=N\NC(=O)c1cc2ccccc2cc1O)c1cccs1,0,-,0,0,?
SMILES,BRCA1 expr up,PKM2 act,IL2 activator,Apoferritin bind,Integrin act MD
COC(=O)[C@@]1(Cc2ccc(F)cc2)[C@H]2c3cc(C(=O)N(C)C)n(Cc4ccc(C)o4)c3C[C@H]2CN1C(=O)c1ccccc1,0,7.1µM,0,0,-
COc1ccc(Cl)cc1NC(=O)CC(=O)Nc1cc(Cl)ccc1OC,0,-,0,0,14.1µM
CCOc1ccccc1N(CC(=O)Nc1ccc(OC)c(Cl)c1)S(=O)(=O)c1ccccc1,0,-,-,0,-
CCc1ccc2c(c1)-c1ccccc1S(=O)(=O)N2CC(=O)N1CCC(C)CC1,-,-,-,0,-
CC1CC=CC2C1C(=O)N(Cc1ccccc1)C2c1ccc(-c2ccc(N(C)C)cc2)cc1F (stereo not given),-,-,-,0,-
COc1cc(OC)c(OC)cc1/C=C1/Cc2ccccc2C1=O,0,-,126,0,0
Cc1cc([N+](=O)[O-])cnc1NC(C)c1ccccc1 (stereo not given),0,0,0,8.9µM,?
CN(C)CCOc1ccc(C(C)(C)c2ccccc2)cc1,0,0,0,0,0
N/C(=N\OC(=O)COc1ccc(Cl)cc1Br)c1cccnc1,0,0,0,0,0
Cc1cc(S(=O)(=O)Nc2ccc3oc4c(c3c2)CCCC4)ccc1Cl,-,-,-,0,-
Cc1ccc(OCC(=O)c2ccc3c(c2)CCCC3)cc1C,4.47µM,0,0,?,0
Cc1ccc(Cl)c2c(N=Nc3ccccc3)c(O)[nH]c12,0,0[11.5 µM],169.5,0,0
O=[N+]([O-])c1ccc(/C=N/Nc2ccccn2)cc1,1.4µM,-,0,0,0
